How the values were obtained:
[1] = target: Leukocyte tyrosine kinase receptor (Homo sapiens) (UniProt P29376); details: at 1 µM;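 further: each value is the mean inhibition of LTK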
[2] = target: Tyrosine-protein kinase Lyn (Homo sapiens) (UniProt P07948); details: at 0.1 µM
[3] = target: Tyrosine-protein kinase Lyn (Homo sapiens) (UniProt P07948); details: at 1 µM
[4] = target: Tyrosine-protein kinase Lyn (Homo sapiens) (UniProt P07948); details: at 0.1 µM; remark: listed apart in the source
[5] = target: Tyrosine-protein kinase Lyn (Homo sapiens) (UniProt P07948); details: at 1 µM; remark: listed apart in the source
[6] = target: T1, Tyrosine-protein kinase Mer (Homo sapiens) (UniProt Q12866); details: at 0.1 µM
T1 sequence (whole entry): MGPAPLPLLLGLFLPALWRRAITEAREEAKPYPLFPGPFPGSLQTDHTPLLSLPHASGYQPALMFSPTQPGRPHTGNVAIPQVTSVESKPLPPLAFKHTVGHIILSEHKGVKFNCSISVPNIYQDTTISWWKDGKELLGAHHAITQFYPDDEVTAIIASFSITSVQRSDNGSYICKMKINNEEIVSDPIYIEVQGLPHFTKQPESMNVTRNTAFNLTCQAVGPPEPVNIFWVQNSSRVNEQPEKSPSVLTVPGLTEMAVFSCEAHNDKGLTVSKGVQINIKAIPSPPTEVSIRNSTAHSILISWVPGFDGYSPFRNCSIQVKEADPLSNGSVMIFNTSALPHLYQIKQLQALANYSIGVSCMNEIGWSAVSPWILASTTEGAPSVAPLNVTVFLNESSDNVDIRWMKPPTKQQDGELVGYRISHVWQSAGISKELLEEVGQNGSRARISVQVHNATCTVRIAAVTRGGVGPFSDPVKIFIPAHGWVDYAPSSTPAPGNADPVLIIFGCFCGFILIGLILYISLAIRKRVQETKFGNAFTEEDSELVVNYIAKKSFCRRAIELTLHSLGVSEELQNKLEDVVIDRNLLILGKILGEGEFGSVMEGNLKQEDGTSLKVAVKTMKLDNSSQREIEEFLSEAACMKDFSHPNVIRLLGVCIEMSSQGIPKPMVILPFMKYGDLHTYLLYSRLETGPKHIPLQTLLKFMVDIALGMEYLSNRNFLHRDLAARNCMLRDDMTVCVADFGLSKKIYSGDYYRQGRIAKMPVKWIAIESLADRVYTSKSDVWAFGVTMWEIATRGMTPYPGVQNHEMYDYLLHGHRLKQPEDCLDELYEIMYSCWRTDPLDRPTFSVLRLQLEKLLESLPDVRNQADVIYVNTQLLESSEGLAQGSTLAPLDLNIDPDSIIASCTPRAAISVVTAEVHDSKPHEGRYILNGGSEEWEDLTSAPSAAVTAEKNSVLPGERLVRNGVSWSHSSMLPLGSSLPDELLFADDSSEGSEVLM

[7] = target: T1, Tyrosine-protein kinase Mer (Homo sapiens); details: at 1 µM
[8] = target: Hepatocyte growth factor receptor (Homo sapiens) (UniProt P08581); details: at 0.1 µM
[9] = target: Hepatocyte growth factor receptor (Homo sapiens) (UniProt P08581); details: at 1 µM
[10] = target: T2, Muscle, skeletal receptor tyrosine-protein kinase (Homo sapiens) (UniProt O15146); details: at 0.1 µM
T2 sequence (whole entry): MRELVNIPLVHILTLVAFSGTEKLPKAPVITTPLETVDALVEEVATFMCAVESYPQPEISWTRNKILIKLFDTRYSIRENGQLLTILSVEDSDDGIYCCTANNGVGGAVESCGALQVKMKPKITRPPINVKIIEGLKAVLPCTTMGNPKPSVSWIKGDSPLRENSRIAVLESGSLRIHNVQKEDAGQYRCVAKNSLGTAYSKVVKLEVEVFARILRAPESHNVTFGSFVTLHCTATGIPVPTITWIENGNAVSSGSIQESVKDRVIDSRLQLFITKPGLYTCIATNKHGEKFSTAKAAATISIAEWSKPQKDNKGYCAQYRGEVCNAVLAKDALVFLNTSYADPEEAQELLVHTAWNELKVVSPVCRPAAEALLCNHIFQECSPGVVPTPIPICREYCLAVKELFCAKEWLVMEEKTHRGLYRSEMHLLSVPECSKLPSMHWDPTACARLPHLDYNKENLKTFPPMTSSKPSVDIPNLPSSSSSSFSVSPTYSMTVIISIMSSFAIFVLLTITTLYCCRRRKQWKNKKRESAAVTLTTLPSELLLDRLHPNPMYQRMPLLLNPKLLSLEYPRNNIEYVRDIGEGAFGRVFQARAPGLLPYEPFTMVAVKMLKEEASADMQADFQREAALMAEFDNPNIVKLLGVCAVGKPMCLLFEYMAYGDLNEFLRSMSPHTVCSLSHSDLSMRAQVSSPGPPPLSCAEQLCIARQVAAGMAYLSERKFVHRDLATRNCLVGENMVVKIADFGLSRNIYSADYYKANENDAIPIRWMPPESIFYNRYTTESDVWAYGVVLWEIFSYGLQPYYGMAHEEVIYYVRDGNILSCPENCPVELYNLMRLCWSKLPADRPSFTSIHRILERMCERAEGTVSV

[11] = target: T2, Muscle, skeletal receptor tyrosine-protein kinase (Homo sapiens); details: at 1 µM
[12] = target: Platelet-derived growth factor receptor alpha (Homo sapiens) (UniProt P16234); details: at 0.1 µM
[13] = target: Platelet-derived growth factor receptor alpha (Homo sapiens) (UniProt P16234); details: at 1 µM
[14] = tested on: Platelet-derived growth factor receptor alpha (Homo sapiens), P16234 [D842V]; details: at 0.1 µM
[15] = tested on: Platelet-derived growth factor receptor alpha (Homo sapiens), P16234 [D842V]; details: at 1 µM
[16] = tested on: Platelet-derived growth factor receptor alpha (Homo sapiens), P16234 [T674I]; details: at 0.1 µM
[17] = tested on: Platelet-derived growth factor receptor alpha (Homo sapiens), P16234 [T674I]; details: at 1 µM
[18] = tested on: Platelet-derived growth factor receptor alpha (Homo sapiens), P16234 [V561D]; details: at 0.1 µM
[19] = tested on: Platelet-derived growth factor receptor alpha (Homo sapiens), P16234 [V561D]; details: at 1 µM
[20] = target: Platelet-derived growth factor receptor beta (Homo sapiens) (UniProt P09619); details: at 0.1 µM;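 further: reported value is the mean percent inhibition of the kinase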
Sequence of Platelet-derived growth factor receptor beta (Homo sapiens) (P09619 whole entry): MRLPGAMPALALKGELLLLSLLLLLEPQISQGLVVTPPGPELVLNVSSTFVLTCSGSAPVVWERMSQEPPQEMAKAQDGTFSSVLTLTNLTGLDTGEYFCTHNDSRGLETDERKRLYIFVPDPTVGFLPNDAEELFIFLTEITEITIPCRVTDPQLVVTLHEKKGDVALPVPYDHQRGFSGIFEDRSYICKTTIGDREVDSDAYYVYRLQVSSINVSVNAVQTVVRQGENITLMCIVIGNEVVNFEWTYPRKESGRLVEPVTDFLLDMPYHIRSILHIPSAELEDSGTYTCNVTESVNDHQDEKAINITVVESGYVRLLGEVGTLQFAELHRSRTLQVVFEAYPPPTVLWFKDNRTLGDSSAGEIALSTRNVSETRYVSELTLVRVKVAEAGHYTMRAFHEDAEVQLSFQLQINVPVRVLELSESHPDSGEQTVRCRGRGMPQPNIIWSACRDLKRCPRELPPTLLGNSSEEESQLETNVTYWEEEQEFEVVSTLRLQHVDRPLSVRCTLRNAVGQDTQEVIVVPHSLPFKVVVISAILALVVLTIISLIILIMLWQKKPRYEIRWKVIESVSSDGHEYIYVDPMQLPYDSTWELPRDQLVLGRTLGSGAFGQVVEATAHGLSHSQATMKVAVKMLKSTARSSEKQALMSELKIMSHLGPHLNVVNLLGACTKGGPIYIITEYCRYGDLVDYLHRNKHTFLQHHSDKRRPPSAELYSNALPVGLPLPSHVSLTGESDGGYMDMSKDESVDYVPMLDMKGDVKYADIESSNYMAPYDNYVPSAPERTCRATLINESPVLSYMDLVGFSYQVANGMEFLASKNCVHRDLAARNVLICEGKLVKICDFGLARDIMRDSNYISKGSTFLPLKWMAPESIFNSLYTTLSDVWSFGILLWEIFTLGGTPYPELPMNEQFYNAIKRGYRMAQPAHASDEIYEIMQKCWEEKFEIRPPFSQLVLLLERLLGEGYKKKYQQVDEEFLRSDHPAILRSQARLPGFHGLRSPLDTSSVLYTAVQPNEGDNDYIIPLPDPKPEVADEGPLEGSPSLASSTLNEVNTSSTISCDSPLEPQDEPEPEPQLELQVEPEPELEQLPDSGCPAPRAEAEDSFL

Sequence of Tyrosine-protein kinase Lyn (Homo sapiens) (P07948 2-512 limits assumed): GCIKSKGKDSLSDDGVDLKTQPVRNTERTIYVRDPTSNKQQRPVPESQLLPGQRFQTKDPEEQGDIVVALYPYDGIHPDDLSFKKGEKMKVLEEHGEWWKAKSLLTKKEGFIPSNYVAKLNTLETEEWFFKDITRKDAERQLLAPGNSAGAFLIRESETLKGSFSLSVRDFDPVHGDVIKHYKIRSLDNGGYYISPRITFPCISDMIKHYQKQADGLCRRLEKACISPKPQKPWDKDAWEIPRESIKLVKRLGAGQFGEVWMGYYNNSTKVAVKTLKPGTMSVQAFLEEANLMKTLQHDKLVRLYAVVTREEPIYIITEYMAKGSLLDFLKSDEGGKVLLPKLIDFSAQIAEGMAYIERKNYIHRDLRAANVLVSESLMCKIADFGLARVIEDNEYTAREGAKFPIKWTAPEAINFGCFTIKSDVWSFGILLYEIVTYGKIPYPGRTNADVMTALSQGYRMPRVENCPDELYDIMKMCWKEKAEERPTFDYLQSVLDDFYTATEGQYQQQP
Sequence of Platelet-derived growth factor receptor alpha (Homo sapiens), P16234 [D842V] (P16234 whole entry D842V): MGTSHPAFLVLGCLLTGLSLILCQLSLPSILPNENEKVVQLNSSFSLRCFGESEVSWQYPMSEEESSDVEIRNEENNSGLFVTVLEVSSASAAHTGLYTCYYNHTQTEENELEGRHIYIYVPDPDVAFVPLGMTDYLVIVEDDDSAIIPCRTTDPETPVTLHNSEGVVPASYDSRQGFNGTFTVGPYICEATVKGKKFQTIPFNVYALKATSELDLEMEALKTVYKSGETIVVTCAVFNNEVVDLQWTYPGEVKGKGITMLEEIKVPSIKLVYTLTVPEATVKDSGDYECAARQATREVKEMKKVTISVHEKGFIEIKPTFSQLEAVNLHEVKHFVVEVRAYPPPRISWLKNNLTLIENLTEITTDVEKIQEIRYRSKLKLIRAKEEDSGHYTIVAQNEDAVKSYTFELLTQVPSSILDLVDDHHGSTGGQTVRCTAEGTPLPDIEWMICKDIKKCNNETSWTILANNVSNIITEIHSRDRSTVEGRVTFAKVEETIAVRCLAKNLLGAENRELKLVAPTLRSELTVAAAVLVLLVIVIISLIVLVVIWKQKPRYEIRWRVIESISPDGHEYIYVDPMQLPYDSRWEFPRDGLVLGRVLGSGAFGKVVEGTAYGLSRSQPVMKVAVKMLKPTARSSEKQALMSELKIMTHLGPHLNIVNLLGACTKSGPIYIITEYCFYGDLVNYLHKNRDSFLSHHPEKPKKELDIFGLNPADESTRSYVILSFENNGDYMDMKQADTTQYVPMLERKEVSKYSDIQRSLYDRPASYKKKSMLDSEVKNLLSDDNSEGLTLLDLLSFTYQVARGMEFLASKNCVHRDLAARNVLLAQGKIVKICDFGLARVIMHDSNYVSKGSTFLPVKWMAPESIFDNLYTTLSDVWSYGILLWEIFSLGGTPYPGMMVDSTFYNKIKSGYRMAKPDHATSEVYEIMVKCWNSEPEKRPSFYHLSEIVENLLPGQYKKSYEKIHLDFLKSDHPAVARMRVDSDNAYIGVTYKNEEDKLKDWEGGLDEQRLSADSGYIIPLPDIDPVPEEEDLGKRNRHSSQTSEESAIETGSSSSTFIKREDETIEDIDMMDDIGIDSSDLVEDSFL
Sequence of Hepatocyte growth factor receptor (Homo sapiens) (P08581 whole entry): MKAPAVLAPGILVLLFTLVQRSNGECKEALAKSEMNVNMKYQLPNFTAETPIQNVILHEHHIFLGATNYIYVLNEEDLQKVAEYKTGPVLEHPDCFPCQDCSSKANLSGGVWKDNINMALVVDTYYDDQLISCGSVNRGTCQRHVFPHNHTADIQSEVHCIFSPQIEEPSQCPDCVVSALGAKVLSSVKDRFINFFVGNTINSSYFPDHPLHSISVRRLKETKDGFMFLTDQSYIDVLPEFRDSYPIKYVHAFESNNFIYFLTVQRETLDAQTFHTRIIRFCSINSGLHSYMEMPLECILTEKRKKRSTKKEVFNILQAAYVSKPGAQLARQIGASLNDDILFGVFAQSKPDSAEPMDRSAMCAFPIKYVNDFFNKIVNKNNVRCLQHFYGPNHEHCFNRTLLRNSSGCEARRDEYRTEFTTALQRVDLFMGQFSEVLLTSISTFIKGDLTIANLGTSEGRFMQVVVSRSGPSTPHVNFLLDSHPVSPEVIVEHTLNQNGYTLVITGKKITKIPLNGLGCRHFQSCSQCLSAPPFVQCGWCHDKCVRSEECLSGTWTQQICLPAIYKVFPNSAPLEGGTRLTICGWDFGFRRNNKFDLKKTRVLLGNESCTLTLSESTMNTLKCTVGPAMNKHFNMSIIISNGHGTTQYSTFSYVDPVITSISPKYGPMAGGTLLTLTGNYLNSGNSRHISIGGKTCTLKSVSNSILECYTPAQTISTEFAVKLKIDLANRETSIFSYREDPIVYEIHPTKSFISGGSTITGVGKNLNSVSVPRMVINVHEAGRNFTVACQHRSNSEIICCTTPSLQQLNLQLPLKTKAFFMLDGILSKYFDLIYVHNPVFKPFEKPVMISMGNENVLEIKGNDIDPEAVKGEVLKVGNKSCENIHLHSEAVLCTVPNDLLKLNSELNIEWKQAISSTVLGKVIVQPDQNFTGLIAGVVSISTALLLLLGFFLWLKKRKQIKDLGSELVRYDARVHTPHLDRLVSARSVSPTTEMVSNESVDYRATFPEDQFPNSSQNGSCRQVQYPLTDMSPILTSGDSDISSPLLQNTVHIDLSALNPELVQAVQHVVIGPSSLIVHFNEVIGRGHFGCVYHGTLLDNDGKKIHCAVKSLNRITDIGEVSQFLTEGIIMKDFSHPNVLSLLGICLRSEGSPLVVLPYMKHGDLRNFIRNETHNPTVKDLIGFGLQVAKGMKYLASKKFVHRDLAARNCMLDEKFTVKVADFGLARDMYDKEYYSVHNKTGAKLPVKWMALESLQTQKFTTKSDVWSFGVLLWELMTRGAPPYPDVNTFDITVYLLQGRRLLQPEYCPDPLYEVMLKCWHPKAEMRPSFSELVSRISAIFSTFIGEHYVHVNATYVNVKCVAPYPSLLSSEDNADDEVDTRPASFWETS
Sequence of Leukocyte tyrosine kinase receptor (Homo sapiens) (P29376 whole entry): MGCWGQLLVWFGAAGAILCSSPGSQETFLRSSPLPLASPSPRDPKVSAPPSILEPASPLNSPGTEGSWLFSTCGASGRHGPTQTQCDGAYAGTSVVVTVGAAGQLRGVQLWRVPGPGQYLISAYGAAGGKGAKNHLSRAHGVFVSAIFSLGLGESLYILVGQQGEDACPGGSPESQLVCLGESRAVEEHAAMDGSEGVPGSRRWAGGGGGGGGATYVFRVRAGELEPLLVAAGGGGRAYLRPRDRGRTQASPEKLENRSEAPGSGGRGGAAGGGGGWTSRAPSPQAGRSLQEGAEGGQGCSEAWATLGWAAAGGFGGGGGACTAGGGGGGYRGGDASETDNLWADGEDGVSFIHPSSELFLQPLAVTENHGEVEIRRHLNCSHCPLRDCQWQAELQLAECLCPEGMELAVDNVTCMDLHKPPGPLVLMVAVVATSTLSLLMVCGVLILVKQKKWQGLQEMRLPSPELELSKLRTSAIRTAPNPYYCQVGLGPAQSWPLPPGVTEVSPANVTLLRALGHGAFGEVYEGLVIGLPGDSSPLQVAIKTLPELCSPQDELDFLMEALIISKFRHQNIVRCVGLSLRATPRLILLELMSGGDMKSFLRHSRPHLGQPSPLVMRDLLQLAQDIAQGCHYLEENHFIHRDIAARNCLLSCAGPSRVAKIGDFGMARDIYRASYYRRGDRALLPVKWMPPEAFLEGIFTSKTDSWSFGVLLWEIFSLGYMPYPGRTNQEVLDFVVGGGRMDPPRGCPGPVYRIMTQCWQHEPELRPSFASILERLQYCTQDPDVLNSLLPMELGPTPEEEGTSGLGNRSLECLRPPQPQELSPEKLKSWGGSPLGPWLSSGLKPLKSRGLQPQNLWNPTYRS

| SMILES | inhibition [1] | inhibition [2] | inhibition [3] | inhibition [4] | inhibition [5] | inhibition [6] | inhibition [7] | inhibition [8] | inhibition [9] | inhibition [10] | inhibition [11] | inhibition [12] | inhibition [13] | inhibition [14] | inhibition [15] | inhibition [16] | inhibition [17] | inhibition [18] | inhibition [19] | inhibition [20] |
| --- | --- | --- | --- | --- | --- | --- | --- | --- | --- | --- | --- | --- | --- | --- | --- | --- | --- | --- | --- | --- |
| COc1cc2ncn(-c3cc(OCc4ccccc4C(F)(F)F)c(C(C)=O)s3)c2cc1OC | 3.33% | 3.36% | 6.9% | 4.22% | 6.9% | -0.14% | 4.1% | 1.74% | 13.5% | 2.48% | 3.03% | 10.4% | 31.8% | 3.21% | 13.8% | 5.42% | 13.4% | 3.99% | 19.7% | 8.96% |
| COc1cc(C)c(N(C)C(=O)CN(C)C)cc1Nc1nc(Nc2cccc(F)c2C(N)=O)c2cc[nH]c2n1 | 57.5% | 0.96% | 2.25% | -0.16% | 0.99% | 1.74% | 1.94% | -0.92% | 1.68% | 1.6% | 3.08% | 4.02% | 7.22% | 0.9% | 0.89% | 1.14% | -0.57% | -2.16% | 2.56% | 0.52% |
| COc1cccc(-n2cnc3c(N/N=C/c4ccncc4)ncnc32)c1 | 0.9% | 7.17% | 47.2% | 6.07% | 41.6% | 0.12% | 4.47% | 0.87% | 6.87% | 2.4% | 17.1% | 17.9% | 53.6% | 4.61% | 45.6% | 2.14% | 18.3% | 10.3% | 51% | 13.2% |
| NC(=O)c1cc(-c2ccncc2)cc(-c2ccccc2)c1N | 6.16% | 11.7% | 48.8% | 10% | 43% | 1.28% | 3.16% | 0.99% | 3.43% | 2.46% | 3.55% | 9.17% | 36.2% | 3.01% | 11.3% | 5.87% | 11.6% | 5.79% | 37.8% | 9.7% |
| COc1cc2ncn(-c3cc(OCc4cccs4)c(C(N)=O)s3)c2cc1OC | 7.14% | 4.29% | 22.6% | 2.41% | 19.3% | 3.4% | 10.7% | 8.19% | 13.4% | 4.86% | 12.1% | 36% | 77.6% | 19.4% | 72.8% | 7.11% | 57.7% | 24.7% | 72.9% | 31.2% |
| Fc1ccc(-c2nc3n(c2-c2ccncc2)CCS3)cc1 | 2.85% | 3.56% | 7.36% | 1.97% | 4.29% | 1.16% | 3.24% | 8.26% | 5.29% | 2.08% | 2.27% | 6.42% | 11.1% | 4.17% | 3.44% | 5.4% | 6.09% | -0.4% | 4.82% | 3.87% |
| NS(=O)(=O)c1ccc(Nc2cc(-c3ccc(O)c(F)c3)n[nH]2)cc1 | 0.7% | 2.66% | 20% | 0.57% | 17.4% | 1.99% | 13.4% | 0.07% | -2.91% | 5.85% | 41% | 17% | 61.5% | 4.48% | 39.5% | 11.1% | 73.5% | 33.2% | 68.3% | 11.8% |
| O=C1NC(=O)C(c2cccc(Cl)c2)=C1Nc1ccc(Cl)c(C(=O)O)c1 | 2.96% | 3.89% | 4.02% | 2.44% | 3.42% | 1.12% | -0.64% | 1.38% | 3.65% | 2.04% | 3.32% | 5.36% | 9.61% | 0.72% | 1.68% | 6.92% | 5.66% | 2.77% | 0.49% | 1.55% |
| COc1cccc(/C=N/Nc2ncnc3c2cnn3-c2cccc(OC)c2)c1 | 4.06% | 5.08% | 15.3% | 3.29% | 10.9% | 1.87% | 2.85% | 4.9% | 9.96% | 1.34% | 3.43% | 2.69% | 14.9% | 2.84% | 7.96% | 2.59% | 6.59% | 2.65% | 7.82% | 4.05% |
| O=C(Nc1n[nH]c2nc(-c3ccco3)ccc12)C1CC1 | 1.2% | 2.83% | 4.01% | 1.47% | 3.2% | 2.01% | 1.71% | 4.66% | 5.26% | 5.75% | 7.97% | 6.36% | 10.6% | 3.54% | 6.18% | 4.27% | 6.36% | 3.66% | 7.73% | 1.45% |
| COc1ccc2ncn(-c3cc(O[C@H](C)c4ccccc4Cl)c(C(N)=O)s3)c2c1 | 2.89% | 3.82% | 5.65% | 2.15% | 2.91% | 2.41% | 4.42% | 4.37% | 4.23% | 2.62% | 15% | 10.4% | 23.1% | 2.8% | 11.8% | 0.85% | 9.98% | 4.37% | 16.6% | 5.46% |
| COc1ccc2cc(-c3c(-c4ccncc4)nc(-c4ccc(S(C)(=O)=O)cc4C)n3C)ccc2c1 | 5.96% | 6.65% | 22.3% | 3.79% | 16.7% | 2.19% | 9.48% | 2.55% | 4.21% | 3.24% | 6.38% | 7.63% | 23.6% | 2.7% | 12.3% | 7.17% | 10.1% | 8.36% | 15.3% | 2.38% |
| O=C(Nc1n[nH]c2cc(-c3cc(F)ccc3F)ccc12)C1CC1 | 2.7% | 5.22% | 5.51% | 3.27% | 2.53% | 0.82% | 2.71% | 6.12% | 4.36% | 3.35% | 10.1% | 7.53% | 18.3% | 2.07% | 7.89% | 5.2% | 9.61% | 3.2% | 13.2% | 3.6% |

From ChEMBL document CHEMBL1961873, “Compounds: GSK PKIS; Assays: Nanosyn kinase panel” (2012)
